Vaccinia mCherry – qHTS for Stage-Specific Inhibitors of Vaccinia Orthopoxvirus: mCherry Reporter Primary qHTS; 0.63% of 310,000 active; Vaccinia virus mCherry reporter infection, fluorescence; Potency, µM (top dose mostly 36.5 µM), actives largely listed as inhibitors; calls by dose curve; tested in A549 cells; note: nearly all actives have a fitted effect of over 35% in size
VACV Venus inh – qHTS for Stage-Specific Inhibitors of Vaccinia Orthopoxvirus: Venus Reporter Primary qHTS; Vaccinia virus Venus reporter expression, fluorescence; Potency, µM (top dose mostly 36.5 µM), hits mostly inhibitors; 0.46% of 330,000 active; AID 720580, 2013; calls by dose curve; tested in A549 cells; note: nearly all actives have a fitted effect of over 30% in size
Pf growth 48h – Primary qHTS for delayed death inhibitors of the malarial parasite plastid, 48 hour incubation | P. falciparum luciferase growth in erythrocytes, 48 h | Potency, µM (highest dose often 28.7 µM), most hits filed as inhibitors | AID 504832, 2011 | 5.9% of 310,000 active
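Growth was read as firefly luciferase luminescence after a 48 h, 37 C, 5% CO2 exposure of compounds to reporter-bearing P. falciparum cultures (0.1% parasitemia, 2% hematocrit final) in Albumax-supplemented RPMI 1640.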
Pf growth 96h – Primary qHTS for delayed death inhibitors of the malarial parasite plastid, 96 hour incubation; P. falciparum luciferase reporter growth, 96 h; Potency, µM (highest dose often 28.7 µM), hits mostly inhibitors; 6.9% of 320,000 active
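Erythrocytes infected with luciferase-expressing P. falciparum were dispensed at 2% hematocrit and 0.05% parasitemia (final), then incubated with compounds 96 hours at 37 C in 5% CO2. Luminescence after detection reagent addition reported growth.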
AMA1-RON2 inh – qHTS for Inhibitors of AMA1-RON; Towards Development of Antimalarial Drug Lead: Primary Screen; Plasmodium falciparum AMA1 (3D7) - RON2 peptide interaction; AlphaScreen AMA1-biotinylated RON2 peptide binding; Potency, µM (doses to about 58.2 µM), hits mostly inhibitors; 0.2% of 360,000 active; AID 720542, 2013; note: nearly all actives have a fitted effect of over 45% in size
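AMA1 (3D7) with his tag at 25 nM final met compounds first, then biotinylated RON2 peptide at 25 nM; detection used donor plus acceptor beads, 10 µg/mL apiece, read by AlphaScreen after 30 min at room temperature.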
Each line names hits and unclear results; the compound was inactive in the other large screens. An excerpt weighted towards active compounds, which were near 8.7% of everything screened. Unless noted, calls come from the whole dose curve; as a rule, active = well fitted curve in the direction sought with a large enough effect; inconclusive = small, poorly fitted or top-dose-only effect, or another doubt; inactive = no such curve, though single readings can be large; an effect the other way counts as inactive or inconclusive.

CCOC(=O)c1cc(-c2ccccc2)sc1NC(=O)C(C)N1C(=O)NC(C)(c2ccc(Cl)cc2)C1=O (centres undefined)	VACV Venus inh inconclusive, Pf growth 96h 9.28µM (no result: Pf growth 48h)
CC(C)(C)C(=O)NC(c1ccccc1)c1c(O)ccc2ccccc12 (centres undefined)	Pf growth 48h 4.65µM, Pf growth 96h inconclusive (no result: Vaccinia mCherry, VACV Venus inh)
Cc1cc(-c2nnc(CCC(=O)NC(C)c3cccc4ccccc34)o2)no1 (centres undefined)	Pf growth 96h 11.7µM
Nc1c2c(nc3ccccc13)CCN(Cc1ccccc1)C2	Pf growth 48h inconclusive, Pf growth 96h 8.3µM
c1ccc(-c2nnc(SCc3nnc(-c4cccs4)o3)o2)cc1	VACV Venus inh 7.08µM (no result: Vaccinia mCherry, Pf growth 48h)
O=C(NCc1cccs1)c1ccc(CSc2nc3ccncc3n2Cc2ccccc2F)cc1	Vaccinia mCherry inconclusive (no result: Pf growth 48h, Pf growth 96h, AMA1-RON2 inh)
COc1ccc(OCC(=O)Nc2cc(-c3nn(C)c(=O)c4ccccc34)ccc2N2CCOCC2)cc1	Pf growth 48h inconclusive, Pf growth 96h 5.86µM
CCCCCn1c(=O)[nH]c2cc(C(=O)NCc3ccc(F)cc3)ccc2c1=O	none (no result: Pf growth 48h, Pf growth 96h, AMA1-RON2 inh)
Cc1ccc(C)c(-c2nnc(NC(=O)CCS(=O)(=O)c3ccccc3)o2)c1	Pf growth 48h inconclusive
CCN(CC)S(=O)(=O)c1ccc(N2CCOCC2)c(NC(=O)c2cc(=O)[nH]c3ccccc23)c1	none
Cc1cc(C)nc(/N=C(\N)Nc2ccc(SC(F)F)cc2)n1	Pf growth 48h 11.7µM, Pf growth 96h 13.1µM (no result: Vaccinia mCherry, VACV Venus inh)
CC(C(=O)Nc1cccc(Br)c1)c1ccc([N+](=O)[O-])cc1 (centres undefined)	Pf growth 48h 10µM, Pf growth 96h inconclusive (no result: Vaccinia mCherry, VACV Venus inh)
CN(C)C(=O)CN1C(=O)NC(c2ccccc2)(c2ccccc2)C1=O	none
COc1ccc(CN2CCC(CO)(CCOc3ccccc3)CC2)cc1C	Pf growth 48h 10µM
CCC(C)NC(=O)Cn1c(=O)n(CC2CCC(C(=O)NC)CC2)c(=O)c2sccc21 (centres undefined)	none (no result: Pf growth 48h, Pf growth 96h, AMA1-RON2 inh)
Cc1ccc(-n2nc3c(=O)n(CCCC(=O)NCCN4CCN(C)CC4)nc(C)c3c2C)cc1	Vaccinia mCherry inconclusive, VACV Venus inh inconclusive, Pf growth 48h inconclusive, Pf growth 96h 11.7µM
C=C(Cl)COC(=O)[C@H]1C2C=CC(C2)C1C(=O)O (some centres undefined)	none
COc1ccc2nc(N(Cc3cccnc3)C(=O)C3CCCCC3)sc2c1	none (no result: Pf growth 48h, Pf growth 96h, AMA1-RON2 inh)
Cc1cc(NC(=O)CCC(=O)N(c2ccccc2)C(C(=O)NC2CCCC2)c2ccccc2)no1 (centres undefined)	Pf growth 48h 15µM, Pf growth 96h 8.3µM (no result: Vaccinia mCherry)
CN(Cc1cn(C)nc1-c1ccc(Oc2ccccc2)cc1)Cc1cnc2ccccn12	Pf growth 48h inconclusive, Pf growth 96h inconclusive (no result: Vaccinia mCherry, VACV Venus inh)
Nc1nc2ncc(CNc3ccc(C(=O)NC(CCC(=O)O)C(=O)O)cc3)nc2c(=O)[nH]1 (centres undefined)	none (no result: AMA1-RON2 inh)
O=C(O)CSc1c2c(nc3cc(C(=O)Nc4ccc(F)c(Cl)c4)ccc13)CCCC2	Pf growth 96h 1µM (no result: Vaccinia mCherry, VACV Venus inh)
COc1ccc(-c2nnc3c4ccccc4c(C)nn23)cc1S(=O)(=O)N1CCN(CCO)CC1	Pf growth 48h 4.65µM, Pf growth 96h 2.62µM (no result: Vaccinia mCherry, VACV Venus inh)
CCc1nc(SCC(=O)Nc2ccccc2OC)c2c(C)c(C)sc2n1	Pf growth 48h 13µM
CCCCCCN=C1CC(C)(C)CC(=O)/C1=C(/O)CCC	Pf growth 48h inconclusive, Pf growth 96h 6.6µM
CCCOc1ccc(-c2nn(-c3ccccc3)cc2C2NC(=O)NC(C)=C2C(=O)OC(C)C)cc1 (centres undefined)	none (no result: Pf growth 48h, Pf growth 96h, AMA1-RON2 inh)
CC(=O)c1cc2c(cc1N/C(=N/S(=O)(=O)c1ccc(Cl)cc1)c1ccc(F)cc1)OCO2	none (no result: Pf growth 48h, Pf growth 96h, AMA1-RON2 inh)
COc1ccccc1CNC(=O)c1cccc(-c2ccc(C)c3ccccc23)n1	Pf growth 48h inconclusive, Pf growth 96h 15µM (no result: Vaccinia mCherry, VACV Venus inh, AMA1-RON2 inh)
CCOc1ccccc1CNC(=O)c1cnc2sc(N3CCCCCC3)nn2c1=O	none (no result: Pf growth 48h, Pf growth 96h, AMA1-RON2 inh)
CCC(C)(C)NC(=O)C(c1ccc(C)cc1)N(CC1CCCO1)C(=O)CCC(=O)Nc1ccccn1 (centres undefined)	Pf growth 48h inconclusive, Pf growth 96h 12µM
COC(=O)c1cnn2c3c(c(C)nc12)CCCC3	Pf growth 96h 0.93µM (no result: Vaccinia mCherry, VACV Venus inh)
C[C@@H]1CN(Cc2ccc3c(c2)CN(C(=O)CCc2nc4ccc(F)cc4[nH]2)CCO3)C[C@H](C)O1	none (no result: Pf growth 48h, Pf growth 96h, AMA1-RON2 inh)
COc1ccc(N(C)S(=O)(=O)c2cccc(C(=O)Nc3ccc(-n4cnnn4)cc3)c2)cc1	Pf growth 48h 10.4µM, Pf growth 96h inconclusive (no result: Vaccinia mCherry, VACV Venus inh)
Cc1ccc(N(C)S(=O)(=O)c2cccc(C(=O)Nc3nnc(C4CC4)s3)c2)cc1	none
COc1ccccc1NC(=O)CCNS(=O)(=O)c1ccc2c(c1)CCN2C(=O)C1CC1	none (no result: Pf growth 48h, Pf growth 96h, AMA1-RON2 inh)

High-throughput results deposited in PubChem BioAssay by National Center for Advancing Translational Sciences (NCATS).
